# The whole screen tested about 5,500 compounds, of which about 2,000 (36%) were called active. Not shown: some 18% with an inconclusive outcome. The list shows a part of the results. A number with no mark means an inactive call. Cut-off read from the data, not from the text of the source: active = normalized growth mostly below about 0.91 (no sharp cut-off); inconclusive = no clear call, values can overlap the other calls; inactive = mostly above about 0.92.
# Experiment: chemical genetic growth profiling, strain panel (AID 1159580);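 note: tested at 20 µM; growth read once vehicle control cultures reached saturation at 30 °C; 1 = growth at the plate median or of vehicle wells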
# Conditions: S. cerevisiae deletion strains, growth OD
# [1] = locus YAL040C, strain CLN3, stronger effect = lower value
# [2] = locus YCL061C, strain MRC1 (second series), stronger effect = lower value
# [3] = locus YDR363W, strain ESC2, stronger effect = lower value
# [4] = locus YER002W, strain NOP16, stronger effect = lower value
# [5] = locus YGR229C, strain SMI1, stronger effect = lower value
# [6] = locus YMR307W, strain GAS1, stronger effect = lower value
# [7] = locus YNL153C, strain GIM3, stronger effect = lower value
# [8] = locus YNL175C, strain NOP13, stronger effect = lower value
# [9] = locus YNL197C, strain WHI3, stronger effect = lower value
# [10] = locus YNL224C, strain SQS1, stronger effect = lower value
# [11] = locus YOR083W, strain WHI5 (second series), stronger effect = lower value
# [12] = locus YPL055C, strain LGE1, stronger effect = lower value
# [13] = locus YDR150W, strain NUM1, stronger effect = lower value
# [14] = locus YGR078C, strain PAC10, stronger effect = lower value
# [15] = locus YJR075W, strain HOC1, stronger effect = lower value
# [16] = locus YMR263W, strain SAP30, stronger effect = lower value
# [17] = locus YNL322C, strain KRE1, stronger effect = lower value
# [18] = locus YPL241C, strain CIN2, stronger effect = lower value
# [19] = locus YNL128W, strain TEP1, stronger effect = lower value
# [20] = locus YAL013W, strain DEP1, stronger effect = lower value
smiles,measurement,setting,value
CN1CCc2cc(Cl)c(O)cc2[C@@H](c2ccccc2)C1,normalized growth,[1],1.01
same,normalized growth,[2],1
same,normalized growth,[3],1.01
same,normalized growth,[4],1.04
same,normalized growth,[5],1.03
same,normalized growth,[6],0.993
same,normalized growth,[7],1.02
same,normalized growth,[8],1.01
same,normalized growth,[9],0.995
same,normalized growth,[10],1.01
same,normalized growth,[11],1.03
same,normalized growth,[12],0.995
Oc1cc2c(c(Cl)c1O)CCNCC2c1ccccc1 (stereo not drawn),normalized growth,[1],0.985
same,normalized growth,[2],0.985
same,normalized growth,[13],0.925 (active)
same,normalized growth,[3],0.977
same,normalized growth,[4],0.978
same,normalized growth,[14],0.995
same,normalized growth,[15],0.875 (active)
same,normalized growth,[16],1.01
same,normalized growth,[6],0.988
same,normalized growth,[7],0.967
same,normalized growth,[8],1.02
same,normalized growth,[9],1.01
same,normalized growth,[10],1.04
same,normalized growth,[17],0.981
same,normalized growth,[11],1.01
same,normalized growth,[12],0.57 (active)
same,normalized growth,[18],0.981
CN1CCc2c(cc(O)c(O)c2Cl)C(c2cccc(Cl)c2)C1 (stereo not drawn),normalized growth,[1],1.07
same,normalized growth,[2],0.945
same,normalized growth,[3],0.962
same,normalized growth,[4],1.01
same,normalized growth,[15],0.837 (active)
same,normalized growth,[6],0.993
same,normalized growth,[8],1
same,normalized growth,[9],0.991
same,normalized growth,[10],1.01
same,normalized growth,[17],0.917
same,normalized growth,[11],0.982
same,normalized growth,[12],0.466 (active)
same,normalized growth,[18],0.927 (active)
Oc1ccc(C2CNCCc3c2cc(O)c(O)c3Cl)cc1 (stereo not drawn),normalized growth,[1],0.987
same,normalized growth,[2],0.986
same,normalized growth,[3],1.03
same,normalized growth,[4],0.997
same,normalized growth,[16],0.994
same,normalized growth,[6],1.02
same,normalized growth,[19],0.984
same,normalized growth,[7],0.935
same,normalized growth,[8],1
same,normalized growth,[9],0.977
same,normalized growth,[10],1.06
same,normalized growth,[17],1.02
same,normalized growth,[11],0.965
same,normalized growth,[12],0.989
same,normalized growth,[18],0.981
CN1CCc2cc(O)c(O)cc2C(c2ccccc2)C1 (stereo not drawn),normalized growth,[20],1.02
same,normalized growth,[1],1
same,normalized growth,[2],0.997
same,normalized growth,[3],1.02
same,normalized growth,[4],1
same,normalized growth,[16],1
same,normalized growth,[6],0.998
same,normalized growth,[19],1
same,normalized growth,[7],1.01
same,normalized growth,[8],1.01
same,normalized growth,[9],1.01
same,normalized growth,[10],1
same,normalized growth,[17],1
same,normalized growth,[11],1.01
same,normalized growth,[18],1
C=CCN1CCc2cc(O)c(O)cc2C(c2ccccc2)C1 (stereo not drawn),normalized growth,[20],0.95
same,normalized growth,[1],1.06
same,normalized growth,[2],0.979
same,normalized growth,[3],0.994
same,normalized growth,[4],1.02
same,normalized growth,[14],1.01
same,normalized growth,[5],0.917
same,normalized growth,[16],1
same,normalized growth,[6],1
same,normalized growth,[19],1.02
same,normalized growth,[7],1.01
same,normalized growth,[8],1.02
same,normalized growth,[9],1.02
same,normalized growth,[10],1
same,normalized growth,[17],0.966
same,normalized growth,[11],1.02
C=CCN1CCc2c(cc(O)c(O)c2Cl)C(c2ccccc2)C1 (stereo not drawn),normalized growth,[20],0.917
same,normalized growth,[1],0.992
same,normalized growth,[2],0.934 (active)
same,normalized growth,[13],0.907 (active)
same,normalized growth,[3],0.891
same,normalized growth,[4],0.996
same,normalized growth,[16],0.995
same,normalized growth,[6],0.993
same,normalized growth,[7],0.911
same,normalized growth,[8],0.981
same,normalized growth,[9],0.904
same,normalized growth,[10],1.04
same,normalized growth,[17],0.754 (active)
same,normalized growth,[11],0.958
Cc1cccc(C2CN(C)CCc3c2cc(O)c(O)c3Cl)c1 (stereo not drawn),normalized growth,[1],1.01
same,normalized growth,[2],0.988
same,normalized growth,[3],1
same,normalized growth,[4],1.01
same,normalized growth,[6],1.01
same,normalized growth,[8],1.01
same,normalized growth,[9],1.01
same,normalized growth,[10],1.01
same,normalized growth,[17],0.973
same,normalized growth,[11],1.01
same,normalized growth,[18],0.996
C=CCN1CCc2c(cc(O)c(O)c2Br)[C@@H](c2ccccc2)C1,normalized growth,[1],1.03
same,normalized growth,[3],0.8 (active)
same,normalized growth,[4],1
same,normalized growth,[7],0.945
same,normalized growth,[8],1.04
same,normalized growth,[9],0.98
same,normalized growth,[10],1.02
same,normalized growth,[11],0.987
same,normalized growth,[18],0.122 (active)
O=C(CC[N+](=O)[O-])OC[C@H]1O[C@@H](O)[C@H](OC(=O)CC[N+](=O)[O-])[C@@H](OC(=O)CC[N+](=O)[O-])[C@@H]1OC(=O)CC[N+](=O)[O-],normalized growth,"locus YBR021W, strain FUR4, stronger effect = lower value",1.04
same,normalized growth,"locus YBR229C, strain ROT2, stronger effect = lower value",1.02
same,normalized growth,"locus YCL029C, strain bik1, stronger effect = lower value",1.01
same,normalized growth,"locus YDL035C, strain GPR1, stronger effect = lower value",1.08
same,normalized growth,"locus YDL074C, strain BRE1, stronger effect = lower value",1.18
same,normalized growth,"locus YDL101C, strain DUN1, stronger effect = lower value",1.02
same,normalized growth,"locus YDL185W, strain tfp1, stronger effect = lower value",1.01
same,normalized growth,"locus YDL192W, strain arf1, stronger effect = lower value",1.03
same,normalized growth,"locus YDR101C, strain arx1, stronger effect = lower value",1.01
same,normalized growth,[13],1.03
same,normalized growth,"locus YDR162C, strain NBP2, stronger effect = lower value",1.05
same,normalized growth,"locus YDR318W, strain mcm21, stronger effect = lower value",1.03
same,normalized growth,"locus YDR388W, stronger effect = lower value",0.999
same,normalized growth,"locus YDR502C, strain sam2, stronger effect = lower value",1.02
same,normalized growth,"locus YEL061C, strain CIN8, stronger effect = lower value",1.03
same,normalized growth,"locus YER110C, stronger effect = lower value",0.998
same,normalized growth,"locus YER155C, strain BEM2, stronger effect = lower value",1.01
same,normalized growth,"locus YER167W, strain BCK2, stronger effect = lower value",1.02
same,normalized growth,"locus YGL078C, strain dbp3, stronger effect = lower value",1
same,normalized growth,"locus YGL086W, strain mad1, stronger effect = lower value",1.01
same,normalized growth,"locus YGL248W, strain PDE1, stronger effect = lower value",1.05
same,normalized growth,"locus YGR135W, strain pre9, stronger effect = lower value",1.01
same,normalized growth,"locus YGR252W, strain gcn5, stronger effect = lower value",1.04
same,normalized growth,"locus YHR030C, strain SLT2, stronger effect = lower value",1.02
same,normalized growth,"locus YHR079C, strain IRE1 (second series), stronger effect = lower value",0.998
same,normalized growth,"locus YHR094C, strain hxt1, stronger effect = lower value",1.01
same,normalized growth,"locus YHR129C, strain ARP1, stronger effect = lower value",1.04
same,normalized growth,"locus YHR200W, strain rpn10, stronger effect = lower value",1.02
same,normalized growth,"locus YIL066C, strain RNR3, stronger effect = lower value",1.04
same,normalized growth,"locus YIL073C, strain SPO22, stronger effect = lower value",1.13
same,normalized growth,"locus YIL125W, strain kgd1, stronger effect = lower value",1
same,normalized growth,"locus YIR030C, strain dcg1, stronger effect = lower value",1.03
same,normalized growth,"locus YJL095W, strain BCK1, stronger effect = lower value",1.08
same,normalized growth,"locus YJL134W, strain LCB3, stronger effect = lower value",1.02
same,normalized growth,"locus YJL168C, strain set2, stronger effect = lower value",1.01
same,normalized growth,"locus YJL187C, strain SWE1 (second series), stronger effect = lower value",1.04
same,normalized growth,"locus YKL009W, strain mrt4, stronger effect = lower value",0.993
same,normalized growth,"locus YKL068W, stronger effect = lower value",1
same,normalized growth,"locus YKL085W, strain MDH1 (second series), stronger effect = lower value",1.01
same,normalized growth,"locus YKL085W, strain MDH1, stronger effect = lower value",1.01
same,normalized growth,"locus YKR001C, strain vps1, stronger effect = lower value",1.07
same,normalized growth,"locus YLR039C, strain RIC1, stronger effect = lower value",1.23
same,normalized growth,"locus YLR058C, strain SHM2, stronger effect = lower value",1.03
same,normalized growth,"locus YLR102C, strain apc9, stronger effect = lower value",0.991
same,normalized growth,"locus YLR268W, strain sec22, stronger effect = lower value",1.04
same,normalized growth,"locus YLR330W, strain CHS5, stronger effect = lower value",1.03
same,normalized growth,"locus YLR342W, strain FKS1 (second series), stronger effect = lower value",1.06
same,normalized growth,"locus YLR371W, strain rom2, stronger effect = lower value",1.02
same,normalized growth,"locus YLR418C, strain cdc73, stronger effect = lower value",1.15
same,normalized growth,"locus YML016C, strain PPZ1, stronger effect = lower value",1.02
same,normalized growth,"locus YML032C, strain rad52, stronger effect = lower value",0.999
same,normalized growth,"locus YML124C, strain tub3, stronger effect = lower value",1.02
same,normalized growth,"locus YMR078C, strain ctf18, stronger effect = lower value",1.01
same,normalized growth,"locus YMR223W, strain ubp8, stronger effect = lower value",1.02
same,normalized growth,[6],1.24
same,normalized growth,"locus YNL067W, strain RPL9B, stronger effect = lower value",1.02
same,normalized growth,[7],1.05
same,normalized growth,"locus YNL233W, strain BNI4, stronger effect = lower value",1.08
same,normalized growth,"locus YNL250W, strain rad50, stronger effect = lower value",0.995
same,normalized growth,"locus YNL271C, strain bni1, stronger effect = lower value",1.01
same,normalized growth,"locus YNL298W, strain CLA4, stronger effect = lower value",1.01
same,normalized growth,"locus YNL307C, strain MCK1, stronger effect = lower value",1.01
same,normalized growth,"locus YNR052C, strain pop2, stronger effect = lower value",1
same,normalized growth,"locus YOL012C, strain htz1",1.02
same,normalized growth,"locus YOL147C, strain pex11, stronger effect = lower value",0.996
same,normalized growth,"locus YOR061W, strain CKA2, stronger effect = lower value",1.02
same,normalized growth,"locus YOR069W, strain VPS5, stronger effect = lower value",1.02
same,normalized growth,"locus YOR136W, strain idh2, stronger effect = lower value",1.01
same,normalized growth,"locus YOR144C, strain elg1, stronger effect = lower value",1
same,normalized growth,"locus YOR184W, strain ser1, stronger effect = lower value",1.03
same,normalized growth,"locus YOR316C, strain cot1, stronger effect = lower value",0.992
same,normalized growth,"locus YPR119W, strain clb2, stronger effect = lower value",0.998
same,normalized growth,"locus YPR141C, strain kar3, stronger effect = lower value",1
same,normalized growth,"locus YPR163C, strain tif3, stronger effect = lower value",1.01
same,normalized growth,"locus YPR167C, strain met16, stronger effect = lower value",1.02
same,normalized growth,"strain wtn01, stronger effect = lower value",1.02
